Test results from the supplement of paper PMC10849652.
About 8,800 targets were measured; listed, in parts, are those with a hit and a random draw of the rest. About 0.5% of all pairs of compound and target were hits.

What was measured:
Experiment in all cases: log2 fold change, soluble protein after heating vs DMSO (PISA); higher = thermal stabilisation; K562 lysate, 10 uM; active = over 0.2 and 3.5 SD of the protein, either way, in both replicates (recomputed)
erlotinib = compound: C#Cc1cccc(Nc2ncnc3cc(OCCOC)c(OCCOC)cc23)c1 [erlotinib]
Outline: (§1)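 To prepare the extract, K562 pellets were dounce-homogenised in PBS pH 7.4 with 1 mM MgCl2, giving crude material at 1 mg/mL protein. This was treated with 10 μM compound for 30 min, then heated in aliquots for 3 min over 48°C-58°C before pooling and addition of NP-40 to 0.5% at 4°C. Centrifugation at 21,000xg for 90 min left soluble protein in the supernatant, which TMTpro 16plex LC-MS/MS quantified with equalised channel sums. Results are log-two fold changes in thermal stability compared with solvent controls, from duplicates.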

[1] = compound: C/C(=N\NC(=O)C1=CC(=CC=C1)S(=O)(=O)N2CCOCC2)/C3=C(C=CC(=C3)Cl)O
Outline: as §1

[2] = compound: C1=CC(=CC=C1C2=NC3=C(N2)C=C(C=C3)C(=O)N)OC4=CC=C(C=C4)Cl
Outline: as §1

[3] = compound: C1=CC2=C(C=CC(=C2)/C=C\3/C(=O)NC(=NCC4=CC=CS4)S3)N=C1
Outline: as §1

[4] = compound: C1=CC2=NC=CN=C2C=C1/C=C/3\C(=O)NC(=O)S3
Outline: as §1

[5] = compound: C1=CC=C(C=C1)C2=NC(=C(N2)C3=CC=NC=C3)C4=CC(=C(C=C4)Cl)O
Outline: as §1

[6] = compound: C1=CC=C2C(=C1)C3=NNC4=CC=CC(=C43)C2=O
Outline: as §1

[7] = compound: C1CCN(C1)C(=O)NC2=CC=CC(=C2)NC3=NC=C(C(=N3)NCCC4=CN=CN4)Br
Outline: as §1

[8] = compound: C1CN(CCC1(CC2=CC=C(C=C2)Cl)N)C3=NC=NC4=C3C=CN4
Outline: as §1

IRAK-1-4 Inhibitor I = compound: C1COCCN1CCN2C3=CC=CC=C3N=C2NC(=O)C4=CC(=CC=C4)[N+](=O)[O-] [IRAK-1-4 Inhibitor I]
Outline: as §1

ibrutinib = compound: C=CC(=O)N1CCC[C@@H](n2nc(-c3ccc(Oc4ccccc4)cc3)c3c(N)ncnc32)C1 [ibrutinib]
Outline: as §1

[9] = compound: CC(=O)c1cnc2ccc(-c3cc(Cl)c(O)c(Cl)c3)nc2c1N[C@H]1CC[C@H](CN(C)C)CC1
Outline: as §1

ralimetinib = compound: CC(C)(C)Cn1c(N)nc2ccc(-c3[nH]c(C(C)(C)C)nc3-c3ccc(F)cc3)nc21 [ralimetinib]
Outline: as §1

[10] = compound: CC(C)(O)CC(=O)NCCn1ccc2ncnc(Nc3ccc(Oc4cccc(C(F)(F)F)c4)c(Cl)c3)c21
Outline: as §1

[11] = compound: CC(C)C1=C2N=C(C=C(N2N=C1)NCC3=CC=CC=C3)NCCCCCCN
Outline: as §1

[12] = compound: CC1=C(C(CC(=O)N1)C2=CC=C(C=C2)C(F)(F)F)C(=O)NC3=C(C=C4C(=C3)C=NN4)F
Outline: as §1

[13] = compound: CC1=C(C2=C(C=C1)C(=O)C3=CC=CC=C3N2CCCN)C
Outline: as §1

[14] = compound: CC1=C(C=C(C=C1)NC(=O)C2=CC(=CC=C2)C(C)(C)C#N)NC3=CC4=C(C=C3)N=CN(C4=O)C
Outline: as §1

[15] = compound: CC1=C(C=C(C=C1)NC(=O)C2=CC(=CC=C2)N(C)C)NC(=O)C3=CC=C(C=C3)O
Outline: as §1

[16] = compound: CC1=CC=C(C=C1)SC2=C3C=C(SC3=CN=C2)C(=O)N
Outline: as §1

Measured: log2 fold change

KRIT1 (UniProt O00522)
Sequence of UniProt O00522 (O00522 whole entry, looked up): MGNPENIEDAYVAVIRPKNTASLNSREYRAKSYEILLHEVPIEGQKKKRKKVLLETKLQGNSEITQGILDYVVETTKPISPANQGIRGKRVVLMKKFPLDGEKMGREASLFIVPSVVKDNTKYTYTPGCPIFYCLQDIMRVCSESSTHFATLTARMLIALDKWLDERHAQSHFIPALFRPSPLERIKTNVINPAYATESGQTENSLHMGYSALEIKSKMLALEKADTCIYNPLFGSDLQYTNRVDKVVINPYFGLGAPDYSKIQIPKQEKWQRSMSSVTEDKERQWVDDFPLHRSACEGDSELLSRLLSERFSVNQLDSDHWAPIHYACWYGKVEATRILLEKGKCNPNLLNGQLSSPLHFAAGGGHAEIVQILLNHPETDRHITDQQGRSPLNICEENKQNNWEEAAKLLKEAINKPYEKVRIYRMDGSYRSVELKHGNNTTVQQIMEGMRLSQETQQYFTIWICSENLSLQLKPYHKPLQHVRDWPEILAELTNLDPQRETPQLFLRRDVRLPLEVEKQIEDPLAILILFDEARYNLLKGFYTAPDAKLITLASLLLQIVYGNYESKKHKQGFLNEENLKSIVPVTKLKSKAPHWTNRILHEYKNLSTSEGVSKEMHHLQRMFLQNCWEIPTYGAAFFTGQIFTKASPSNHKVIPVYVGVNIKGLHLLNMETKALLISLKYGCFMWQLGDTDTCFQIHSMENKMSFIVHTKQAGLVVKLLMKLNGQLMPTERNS
inactive: erlotinib 0.071 | [1] 0.061 | [2] 0.043 | [3] -0.074 | [4] 0.177 | [5] 0.038 | [6] -0.034 | [7] -0.042 | [8] 0.043 | IRAK-1-4 Inhibitor I -0.073 | ibrutinib 0.089 | [9] -0.047 | ralimetinib 0.001 | [10] -0.02 | [11] 0.045 | [12] -0.041 | [13] -0.075 | [14] 0.045 | [15] -0.011 | [16] -0.095

MRPL46 (UniProt Q9H2W6)
inactive: erlotinib -0.027 | [1] -0.01 | [2] -0.039 | [3] -0.124 | [4] -0.069 | [5] 0.023 | [6] 0.089 | [7] -0.009 | [8] -0.064 | IRAK-1-4 Inhibitor I 0.035 | ibrutinib -0.101 | [9] 0.018 | ralimetinib 0.048 | [10] 0.026 | [11] -0.064 | [12] -0.002 | [13] 0.005 | [14] -0.002 | [15] 0.026 | [16] 0.021

MARK2 (UniProt E9PC69)
inactive: erlotinib 0.095 | [1] 0.132 | [2] 0.026 | [3] 0.056 | [4] -0.017 | [5] 0.024 | [6] -0.246 | [7] -0.18 | [8] -0.084 | IRAK-1-4 Inhibitor I -0.076 | ibrutinib 0.139 | [9] -0.053 | ralimetinib 0.014 | [10] -0.004 | [11] 0.015 | [12] -0.012 | [13] -0.063 | [14] 0.024 | [15] 0.045 | [16] 0.012

LIMS1 isoform 3 (UniProt P48059)
Sequence of UniProt P48059 (P48059 whole entry, looked up): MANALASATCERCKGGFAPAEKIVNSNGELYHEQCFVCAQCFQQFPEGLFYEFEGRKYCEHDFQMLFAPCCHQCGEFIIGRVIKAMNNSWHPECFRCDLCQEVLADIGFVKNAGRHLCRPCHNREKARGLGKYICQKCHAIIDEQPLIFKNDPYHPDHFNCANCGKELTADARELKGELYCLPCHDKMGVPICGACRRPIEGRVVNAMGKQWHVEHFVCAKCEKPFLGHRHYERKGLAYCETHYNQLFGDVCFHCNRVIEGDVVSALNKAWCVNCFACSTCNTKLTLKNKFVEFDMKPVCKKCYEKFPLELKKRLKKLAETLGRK
inactive: erlotinib -0.004 | [1] -0.034 | [2] 0.014 | [3] 0.009 | [4] -0.008 | [5] 0.004 | [6] 0.094 | [7] 0.003 | [8] -0.017 | IRAK-1-4 Inhibitor I -0.024 | ibrutinib 0.003 | [9] 0.033 | ralimetinib 0.003 | [10] 0.023 | [11] -0.036 | [12] -0.012 | [13] -0.01 | [14] 0.052 | [15] -0.023 | [16] -0.006

LARS2 (UniProt Q15031)
Sequence of UniProt Q15031 (Q15031 whole entry, looked up): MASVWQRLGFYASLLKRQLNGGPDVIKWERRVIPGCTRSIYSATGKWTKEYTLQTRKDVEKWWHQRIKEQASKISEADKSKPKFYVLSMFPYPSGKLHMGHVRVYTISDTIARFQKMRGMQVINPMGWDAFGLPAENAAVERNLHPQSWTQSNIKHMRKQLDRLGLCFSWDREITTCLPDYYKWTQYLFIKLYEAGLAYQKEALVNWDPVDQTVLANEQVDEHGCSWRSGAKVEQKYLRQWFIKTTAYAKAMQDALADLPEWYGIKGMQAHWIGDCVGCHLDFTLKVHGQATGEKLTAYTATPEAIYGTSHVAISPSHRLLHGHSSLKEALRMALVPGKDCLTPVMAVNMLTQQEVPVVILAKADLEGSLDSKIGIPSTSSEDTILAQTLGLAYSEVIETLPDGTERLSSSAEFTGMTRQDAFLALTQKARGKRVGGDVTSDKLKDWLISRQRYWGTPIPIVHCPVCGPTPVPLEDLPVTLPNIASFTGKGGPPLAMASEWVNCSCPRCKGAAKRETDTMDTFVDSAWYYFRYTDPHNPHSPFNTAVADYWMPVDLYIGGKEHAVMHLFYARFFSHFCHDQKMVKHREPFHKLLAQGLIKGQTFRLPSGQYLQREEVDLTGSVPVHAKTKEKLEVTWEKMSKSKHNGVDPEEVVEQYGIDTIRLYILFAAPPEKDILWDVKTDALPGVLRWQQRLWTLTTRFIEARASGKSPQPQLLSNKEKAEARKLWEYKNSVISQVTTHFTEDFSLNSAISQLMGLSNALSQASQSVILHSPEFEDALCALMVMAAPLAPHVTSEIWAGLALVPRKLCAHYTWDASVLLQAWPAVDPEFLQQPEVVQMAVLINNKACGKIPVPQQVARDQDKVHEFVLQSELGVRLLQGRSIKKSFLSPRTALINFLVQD
active: [2] 0.549
inactive: erlotinib 0.027 | [1] 0.033 | [3] -0.012 | [4] -0.041 | [5] 0.014 | [6] 0.029 | [7] 0.03 | [8] 0.039 | IRAK-1-4 Inhibitor I -0.021 | ibrutinib 0.009 | [9] 0.034 | ralimetinib 0.026 | [10] 0.156 | [11] -0.027 | [12] 0.02 | [13] 0.063 | [14] -0.036 | [15] 0.046 | [16] 0.028

LARS (UniProt Q9P2J5)
inactive: erlotinib 0.021 | [1] 0.05 | [2] -0.024 | [3] 0.024 | [4] 0.013 | [5] 0.016 | [6] -0.026 | [7] -0.012 | [8] -0.002 | IRAK-1-4 Inhibitor I -0.032 | ibrutinib -0.021 | [9] -0.003 | ralimetinib 0.023 | [10] 0.048 | [11] 0.021 | [12] -0.001 | [13] -0.017 | [14] -0.041 | [15] 0.029 | [16] 0.022

MIF (UniProt P14174)
Sequence of UniProt P14174 (P14174 whole entry, looked up): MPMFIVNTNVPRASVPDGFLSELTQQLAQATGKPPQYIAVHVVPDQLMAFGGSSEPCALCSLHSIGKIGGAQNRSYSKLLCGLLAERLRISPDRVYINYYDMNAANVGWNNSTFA
inactive: erlotinib 0.006 | [1] 0.003 | [2] -0.021 | [3] -0.045 | [4] -0.007 | [5] -0.009 | [6] 0.047 | [7] -0.023 | [8] 0.032 | IRAK-1-4 Inhibitor I 0.058 | ibrutinib 0.101 | [9] -0.057 | ralimetinib -0.002 | [10] 0.01 | [11] 0.003 | [12] -0.095 | [13] 0.009 | [14] -0.004 | [15] -0.019 | [16] 0.049

MAP2K7 isoform 4 (UniProt O14733)
active: [6] 0.586 | ibrutinib 1.44
inactive: erlotinib -0.042 | [1] -0.034 | [2] 0.037 | [3] 0.091 | [4] 0.241 | [5] 0.044 | [7] -0.106 | [8] 0.078 | IRAK-1-4 Inhibitor I -0.123 | [9] 0.288 | ralimetinib 0.028 | [10] 0.028 | [11] -0.071 | [12] -0.029 | [13] 0.011 | [14] -0.004 | [15] -0.002 | [16] 0.018

MAPK3 (UniProt P27361)
inactive: erlotinib 0 | [1] 0.02 | [2] 0 | [3] -0.025 | [4] 0.031 | [5] 0.01 | [6] 0.052 | [7] 0.021 | [8] 0.055 | IRAK-1-4 Inhibitor I 0.049 | ibrutinib 0.001 | [9] 0.017 | ralimetinib -0.02 | [10] -0.018 | [11] -0.033 | [12] -0.012 | [13] -0.006 | [14] 0.026 | [15] -0.022 | [16] -0.028

LRWD1 (UniProt Q9UFC0)
Sequence of UniProt Q9UFC0 (Q9UFC0 whole entry, looked up): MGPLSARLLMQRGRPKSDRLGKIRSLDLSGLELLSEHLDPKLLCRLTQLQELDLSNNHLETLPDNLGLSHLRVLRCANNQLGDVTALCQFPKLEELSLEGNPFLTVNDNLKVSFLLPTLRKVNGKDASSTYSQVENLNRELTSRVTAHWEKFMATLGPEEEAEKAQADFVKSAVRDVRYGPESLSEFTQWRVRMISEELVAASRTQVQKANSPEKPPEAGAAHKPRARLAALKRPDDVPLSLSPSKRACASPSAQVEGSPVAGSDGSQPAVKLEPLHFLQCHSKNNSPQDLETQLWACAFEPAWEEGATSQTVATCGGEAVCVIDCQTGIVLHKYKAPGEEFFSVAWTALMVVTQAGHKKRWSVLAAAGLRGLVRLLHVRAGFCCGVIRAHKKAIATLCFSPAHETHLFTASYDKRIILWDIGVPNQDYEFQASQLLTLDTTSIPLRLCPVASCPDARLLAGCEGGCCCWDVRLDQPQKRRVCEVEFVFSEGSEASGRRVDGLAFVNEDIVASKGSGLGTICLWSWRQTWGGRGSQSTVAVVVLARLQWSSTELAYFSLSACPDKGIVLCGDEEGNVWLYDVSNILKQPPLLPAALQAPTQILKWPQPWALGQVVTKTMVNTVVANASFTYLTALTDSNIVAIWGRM
inactive: erlotinib -0.031 | [1] -0.002 | [2] 0.031 | [3] 0.032 | [4] 0.057 | [5] 0.016 | [6] -0.014 | [7] 0.002 | [8] 0.03 | IRAK-1-4 Inhibitor I -0.02 | ibrutinib 0.082 | [9] -0.009 | ralimetinib 0.004 | [10] 0 | [11] 0.035 | [12] 0.015 | [13] -0.004 | [14] 0 | [15] 0.032 | [16] 0.04

LIG4 (UniProt P49917)
inactive: erlotinib 0.107 | [1] 0.014 | [2] -0.04 | [3] 0.028 | [4] 0.002 | [5] 0.024 | [6] -0.003 | [7] 0.009 | [8] -0.057 | IRAK-1-4 Inhibitor I -0.001 | ibrutinib 0.056 | [9] 0.174 | ralimetinib -0.001 | [10] -0.023 | [11] 0.013 | [12] -0.016 | [13] -0.021 | [14] 0.004 | [15] 0.015 | [16] 0.109

MLLT11 (UniProt Q13015)
Sequence of UniProt Q13015 (Q13015 whole entry, looked up): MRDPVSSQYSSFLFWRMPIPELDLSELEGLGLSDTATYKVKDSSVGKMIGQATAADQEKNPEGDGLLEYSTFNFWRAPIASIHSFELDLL
inactive: erlotinib 0.053 | [1] -0.018 | [2] -0.271 | [3] 0.063 | [4] -0.038 | [5] -0.018 | [6] -0.054 | [7] -0.372 | [8] 0.111 | IRAK-1-4 Inhibitor I 0.044 | ibrutinib -0.057 | [9] 0.077 | ralimetinib 0.032 | [10] -0.116 | [11] 0.164 | [12] 0.174 | [13] -0.037 | [14] 0.326 | [15] -0.008 | [16] 0.055

KIF21A isoform 5 (UniProt Q7Z4S6)
inactive: erlotinib -0.025 | [1] 0.022 | [2] -0.002 | [3] 0.01 | [4] -0.013 | [5] -0.016 | [6] -0.034 | [7] -0.009 | [8] 0.01 | IRAK-1-4 Inhibitor I -0.002 | ibrutinib 0.027 | [9] -0.002 | ralimetinib 0.015 | [10] 0 | [11] 0.002 | [12] 0.034 | [13] -0.031 | [14] 0.025 | [15] 0.014 | [16] 0.024

MAPK14 isoform 2 (UniProt Q16539)
inactive: erlotinib -0.004 | [1] 0.011 | [2] -0.049 | [3] 0.016 | [4] 0.017 | [5] 0.633 | [6] -0.045 | [7] -0.02 | [8] 0.059 | IRAK-1-4 Inhibitor I -0.015 | ibrutinib 0.03 | [9] 0.249 | [10] -0.047 | [11] -0.003 | [12] 0.02 | [13] -0.027 | [15] 0.419 | [16] 0.011
active: ralimetinib 0.97 | [14] 0.973

MED13L (UniProt Q71F56)
Sequence of UniProt Q71F56 (Q71F56 whole entry, looked up): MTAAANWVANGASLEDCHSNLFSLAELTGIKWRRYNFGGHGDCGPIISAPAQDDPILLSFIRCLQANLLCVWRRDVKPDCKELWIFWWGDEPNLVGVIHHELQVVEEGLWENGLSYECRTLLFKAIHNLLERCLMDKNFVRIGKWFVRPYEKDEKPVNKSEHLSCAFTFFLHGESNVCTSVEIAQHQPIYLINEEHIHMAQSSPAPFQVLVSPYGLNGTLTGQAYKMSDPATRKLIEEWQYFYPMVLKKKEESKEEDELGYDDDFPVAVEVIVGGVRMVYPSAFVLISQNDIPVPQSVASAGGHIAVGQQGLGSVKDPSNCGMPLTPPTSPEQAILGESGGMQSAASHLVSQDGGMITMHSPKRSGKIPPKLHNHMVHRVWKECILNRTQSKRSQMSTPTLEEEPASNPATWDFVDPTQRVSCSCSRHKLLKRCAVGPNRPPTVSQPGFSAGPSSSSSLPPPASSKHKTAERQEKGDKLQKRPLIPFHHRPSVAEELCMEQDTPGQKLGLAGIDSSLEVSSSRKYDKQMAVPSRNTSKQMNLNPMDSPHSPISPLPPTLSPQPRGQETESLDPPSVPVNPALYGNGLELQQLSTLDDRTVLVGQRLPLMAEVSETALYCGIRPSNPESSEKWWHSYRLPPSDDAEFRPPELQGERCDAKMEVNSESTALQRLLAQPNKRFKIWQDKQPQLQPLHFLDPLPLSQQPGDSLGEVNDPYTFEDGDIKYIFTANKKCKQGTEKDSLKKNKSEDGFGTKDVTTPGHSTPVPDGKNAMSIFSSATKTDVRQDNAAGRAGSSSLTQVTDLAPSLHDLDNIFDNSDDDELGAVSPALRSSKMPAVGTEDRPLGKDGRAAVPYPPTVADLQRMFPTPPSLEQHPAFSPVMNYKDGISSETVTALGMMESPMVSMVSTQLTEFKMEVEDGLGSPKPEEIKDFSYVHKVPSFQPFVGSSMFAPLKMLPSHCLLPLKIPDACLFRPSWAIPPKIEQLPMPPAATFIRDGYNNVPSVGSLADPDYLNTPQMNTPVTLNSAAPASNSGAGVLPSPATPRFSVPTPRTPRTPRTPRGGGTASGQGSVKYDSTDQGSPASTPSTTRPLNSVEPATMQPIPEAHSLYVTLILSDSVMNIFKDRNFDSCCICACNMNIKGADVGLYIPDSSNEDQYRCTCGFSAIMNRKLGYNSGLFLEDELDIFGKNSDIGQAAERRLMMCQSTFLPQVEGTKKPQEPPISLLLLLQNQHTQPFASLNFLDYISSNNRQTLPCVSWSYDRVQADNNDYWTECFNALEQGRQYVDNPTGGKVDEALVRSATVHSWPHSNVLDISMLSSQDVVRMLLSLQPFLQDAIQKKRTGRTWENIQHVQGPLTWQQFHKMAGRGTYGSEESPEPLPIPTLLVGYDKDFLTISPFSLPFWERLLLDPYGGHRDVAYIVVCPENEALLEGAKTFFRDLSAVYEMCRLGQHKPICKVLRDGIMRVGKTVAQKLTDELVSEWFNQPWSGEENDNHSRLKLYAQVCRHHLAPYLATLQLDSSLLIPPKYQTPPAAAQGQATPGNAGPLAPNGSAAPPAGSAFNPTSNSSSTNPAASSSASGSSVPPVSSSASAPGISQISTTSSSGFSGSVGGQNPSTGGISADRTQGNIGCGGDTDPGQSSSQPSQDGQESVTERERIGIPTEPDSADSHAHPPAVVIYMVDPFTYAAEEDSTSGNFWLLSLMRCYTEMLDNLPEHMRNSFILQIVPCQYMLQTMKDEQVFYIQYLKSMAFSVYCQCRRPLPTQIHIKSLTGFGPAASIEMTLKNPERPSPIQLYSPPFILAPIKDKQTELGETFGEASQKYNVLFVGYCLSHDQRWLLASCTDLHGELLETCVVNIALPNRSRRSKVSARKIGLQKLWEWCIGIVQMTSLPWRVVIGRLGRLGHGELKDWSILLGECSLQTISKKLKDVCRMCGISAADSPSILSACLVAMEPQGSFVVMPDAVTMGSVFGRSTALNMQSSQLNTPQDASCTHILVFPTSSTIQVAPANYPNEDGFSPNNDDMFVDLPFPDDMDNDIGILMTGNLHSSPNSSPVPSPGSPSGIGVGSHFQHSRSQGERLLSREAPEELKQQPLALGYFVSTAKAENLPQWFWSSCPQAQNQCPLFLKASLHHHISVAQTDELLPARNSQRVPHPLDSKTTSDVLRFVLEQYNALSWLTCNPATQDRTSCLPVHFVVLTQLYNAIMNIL
inactive: erlotinib 0.048 | [1] -0.049 | [2] 0.03 | [3] 0.024 | [4] 0.034 | [5] -0.014 | [6] -0.035 | [7] 0.024 | [8] 0.013 | IRAK-1-4 Inhibitor I 0.061 | ibrutinib 0.047 | [9] -0.036 | ralimetinib 0.014 | [10] -0.016 | [11] 0.005 | [12] -0.027 | [13] -0.036 | [14] 0.007 | [15] 0.015 | [16] -0.035
